About 83,000 compounds went through this panel and 20% of them were active in at least one assay; those are over-represented in the sample as a whole.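 In brief: 96-well plates, 48 h treatment, single concentration, percent growth endpoint.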 Values without a mark were called inactive. Calls of active or inactive are those of the source.
Tested on: MCF7 breast
Test: NCI-60 one-dose screen, 48 h (100 = growth as untreated, 0 = no growth, -100 = all killed)
Details: 10 µM unless noted
Protocol: Growth inhibition of the MCF7 human tumor cell line is measured as a screen for anti-cancer activity. Cells are grown in 96 well plates and exposed to the test compound for 48 hours. Compounds are tested at a single concentration, which is 10^-5 M for most compounds. The reported endpoint is percent growth (GI% or GIPRCNT), where numbers from 0 - 100% represent growth inhibition, and numbers from -100% - 0 represent cell death. For example, a value of 40 represents 60% growth inhibition. A value of 0 means no net growth occurred over the course of the experiment. A value of -40 indicates 40% of cells at the beginning of the experiment died by the end of the experiment. A value of -100 means all cells are dead at the end of the experiment.
NCI-60 Human Tumor Cell Lines Screen was performed using the standard one-dose NCI protocol, which is described in more detail at https://dtp.cancer.gov/discovery_development/nci-60/default.htm.
Compounds with GIPRCNT values below 10 were considered active. Activity score was based on GIPRCNT using the following formula: […]
Score is 0 for GIPRCNT values of 100 or above, 50 for GIPRCNT values of 0, and 100 for GIPRCNT values of -100.

| Structure (SMILES) | growth |
| --- | --- |
| CCCCCCCCCCCCCC1=NCCN1CCO | 54.8% |
| O=C(Cc1ccccc1)c1ccc(Cl)cc1 | 95.6% |
| O=C1C=CC(Nc2ccccc2[N+](=O)[O-])C1Nc1ccccc1[N+](=O)[O-] (stereo not given) | -77.3% (active) |
| Oc1ccccc1/C=N/Nc1ccc2ccccc2n1 | -18% (active) |
| CC[C@@H](C)OC(=O)c1nn(C(C)=O)c2ccccc12 | 83.6% |
| Cc1ccc(-c2nc(/C=N/Nc3cc(C)nc4ccc(Cl)cc34)c(C)o2)cc1 | -84.4% (active) |
| Cn1c(=O)c2[nH]c(C(O)C(O)C(O)C(O)CO)nc2n(C)c1=O (stereo not given) | 97.9% |
| CC/C(Cc1ccccc1)=C(\c1ccc(OCCN2CCCC2)cc1)c1ccc(OC(C)=O)cc1 | 24.6% |
| O=C(O)c1c([N+](=O)[O-])cnc2ccccc12 | 93% |
| O=C(CO[N+](=O)[O-])Nc1ccc(C(=O)/C=C/c2ccc(Cl)cc2)cc1 | 1.64% (active) |
| CC/C=C\C[C@H](O)C/C=C1/C(=O)C=C[C@@H]1C/C=C\CCCC(=O)OC(C)C | 3.64% (active) |
| C=C1CCC2C3(C)COC(c4ccccc4Br)OC3CCC2(C)C1C/C=C1/C(=O)OCC1OC(C)=O (stereo not given) | -68.9% (active) |
| CC(=O)C1=C(O)C=C2Oc3c(C(=O)/C=C/c4ccccc4)c(O)c(C)c(O)c3[C@]2(C)C1=O | 44.1% |
| ClC1=C2NC=NC2n2c(nnc2-c2ccc(Cl)cc2)N1 (stereo not given) | 85.6% |
| COCCOc1ccc(-c2nc3ccc(-c4nc5ccc(N6CCN(C)CC6)cc5[nH]4)cc3[nH]2)cc1 | 17.7% |
| O=C(CNC1C2CC3CC(C2)CC1C3)Sc1nnc2sc3ccccc3n12 (stereo not given) | 88.7% |
| CN(C)c1ccc(/C=C\C2=[N+](C)c3ccccc3C2(C)C)cc1 | 3.95% (active) |
| O=C1c2cc3c(cc2-c2c1c1cc(Cl)c(Cl)cc1c(=O)n2CCCn1ccnc1)OCO3 | 1.23% (active) |
| O=C1c2c[n+](Cc3ccccc3)ccc2-c2nc3ccccc3c3ccnc1c23 | -42.3% (active) |
| Cc1nc2nc(N)nc(N)c2nc1C | 97.9% |

| Structure (SMILES) | growth |
| --- | --- |
| COc1cc2nc3cc([N+](=O)[O-])ccc3c(NCCCNCC(C)(C)O)c2cc1OC | -33.5% (active) |
| CCC(c1ccccc1)C(CC)c1ccc(O)c(O)c1 (stereo not given) | 98.7% |
| CCN(CC)CCCC(C)NCCCNc1cccc2cccnc12 (stereo not given) | 95.9% |
| CCCCN(CCCC)CCC(C)(O)c1cc2ccccc2c2ccccc12 (stereo not given) | 96.5% |
| Cc1ccc2c(c1)O/C(=C\c1cccc(OCC(=O)c3ccccc3)c1)C2=O | 74.8% |
| CC[n+]1ccc2c(c1)C(=O)c1nccc3c1c-2nc1ccccc13 | -6.21% (active) |
| COc1ccc(S(=O)(=O)NCCNc2nccc(-c3c(-c4cccc(N)c4)nc4sccn34)n2)cc1 | 90.8% |
| O=c1c2cccc3c(NC4CCCCC4)ccc(c32)c2nc3ccccc3n12 | 13.5% |
| Cc1[nH]n(-c2ccccc2)c2nc3nncc3c(-c3ccc(Cl)cc3)c12 | 93.9% |
| Cc1csc2ccc(Cl)cc12 | 98.3% |
| COc1ccccc1N1CCN(CCn2c(=O)c3c(c4ccccc4n3C)n(C)c2=O)CC1 | 93.2% |
| COc1cc(OC)c(/C=C/C(=O)c2c(OC)cc(OC)cc2OC)c(OC)c1 | 19.5% |
| CN1Cc2c(cc(CN3CCCCC3)n2C)C(c2ccc(Br)cc2)C1 (stereo not given) | 71.8% |
| C#Cc1nc2ccccc2c(=O)[nH]1 | -25% (active) |
| CCN(CC)CC(C)Nc1ccc([N+](=O)[O-])c2sc3ccccc3c(=O)c12 (stereo not given) | 7.9% (active) |
| O=C1c2cc3c(cc2-c2c1c1cc(F)c(F)cc1c(=O)n2C[C@H](O)CO)OCO3 | 3.86% (active) |
| CNC(=S)N/N=C/CSC/C=N/NC(=S)NC | 3.33% (active) |
| O=C(Nc1cccc2[nH]c(C(F)(F)F)nc12)c1ccc(Br)cc1F | 27.1% |
| O=C(O)c1ccccc1Nc1cccc(S(F)(F)(F)(F)F)c1 | 93.1% |
| COC(=O)[C@@H]1CC[C@]2(C)[C@H](CC[C@@H]3O[C@@]32C)[C@@]1(C)CC(=O)c1ccoc1 | 93% |

Source: PubChem BioAssay (NCI)
